Test results taken from PubChem BioAssay (NCI).
This is part of a sample that, as a whole, favours compounds with a hit. Of some 83,000 tested, about 20% had one in any assay.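 Single-concentration screen, 48 h exposure, 96-well plates. Endpoint: percent growth. Below 10 = active.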 Unmarked numbers belong to inactive results. Calls of active or inactive are those of the source.

The compounds below were run on M14 melanoma (assay: NCI-60 one-dose screen, 48 h (100 = growth as untreated, 0 = no growth, -100 = all killed)). Details: 10 µM unless noted.
Protocol: Growth inhibition of the M14 human tumor cell line is measured as a screen for anti-cancer activity. Cells are grown in 96 well plates and exposed to the test compound for 48 hours. Compounds are tested at a single concentration, which is 10^-5 M for most compounds. The reported endpoint is percent growth (GI% or GIPRCNT), where numbers from 0 - 100% represent growth inhibition, and numbers from -100% - 0 represent cell death. For example, a value of 40 represents 60% growth inhibition. A value of 0 means no net growth occurred over the course of the experiment. A value of -40 indicates 40% of cells at the beginning of the experiment died by the end of the experiment. A value of -100 means all cells are dead at the end of the experiment.
NCI-60 Human Tumor Cell Lines Screen was performed using the standard one-dose NCI protocol, which is described in more detail at https://dtp.cancer.gov/discovery_development/nci-60/default.htm.
Compounds with GIPRCNT values below 10 were considered active. Activity score was based on GIPRCNT using the following formula: […]
Score is 0 for GIPRCNT values of 100 or above, 50 for GIPRCNT values of 0, and 100 for GIPRCNT values of -100.

| Structure (SMILES) | growth |
| --- | --- |
| CCOC(=O)c1c(C)c(C(=O)OCC)n(C)c1C | 112% |
| COc1ccc2c(c1)nc(N)c1c3cc(C)c(C)cc3cn21 | 57.5% |
| COC(=O)CCC1=C(C)C(C)=N/C1=C\c1[nH]c(-c2ccc[nH]2)cc1OC | 9.58% (active) |
| O=C(Nc1cccc([N+](=O)[O-])c1)c1cccc(C(=O)Nc2cccc([N+](=O)[O-])c2)c1 | 85.4% |
| CCC(O)C(C)(C)C (stereo not given) | 105% |
| CN(C)CCCN1c2nc3ccccc3cc2Sc2cc3ccccc3nc21 | -70.6% (active) |
| O=C(O)c1ccc(NC(=O)c2ccc(Nc3ccnc(C(F)(F)F)c3)cc2)cc1 | 107% |
| C[N+]1(CCC[N+]2(C)C[C@@H]3[C@H](C2)[C@@H]2C=C[C@H]3C2)CCOCC1 (stereo not given in full) | 108% |
| N#Cc1cnc2cc(OC[C@H](O)CO)c(NC(=O)CC3CSSC3)cc2c1Nc1ccc(OCc2cccc(F)c2)c(Cl)c1 | -66.8% (active) |
| COc1cc(OC)c2cc(C(=O)O)c(=O)oc2c1 | 103% |
| Nc1nc(Cl)c2[nH]cnc2n1 | 97.7% |
| Cc1nc(N)[nH]c(=O)c1C | 105% |
| O=[N+]([O-])c1ccc(Oc2cccc(C(F)(F)F)c2)c([N+](=O)[O-])c1 | 9.6% (active) |
| C[n+]1c2ccccc2c(Nc2ccc(N3CCCCC3)cc2)c2[nH]c3ccccc3c21 | -97.3% (active) |
| O=C(OCCBr)c1ccc(Cl)c([N+](=O)[O-])c1 | 91.8% |
| COc1ccc(-c2cncn2-c2ccc(-c3nc4cc(OC)c(OC)c(OC)c4s3)cc2)cc1N | 46.5% |
| CC(=O)c1nc2ccccc2n1CCn1cc(CC(N)C(=O)O)c2ccccc21 (stereo not given) | 103% |
| CCC1(c2ccccc2)Oc2ccccc2-n2c(C#N)c3ccccc3c2C1=O (stereo not given) | 94.3% |
| CCC(C)CC(C)C(=O)c1c(O)ccn(OC)c1=O (stereo not given) | 71.1% |
| CC1=C(C(=O)Nc2ccccc2)C(c2ccc3c(c2)OCCO3)NC(=O)N1 (stereo not given) | 103% |

| Structure (SMILES) | growth |
| --- | --- |
| CC1SC(c2c(Cl)cccc2Cl)N(NC(=O)c2[nH]c3ccc(F)cc3c2-c2ccccc2)C1=O (stereo not given) | 62.8% |
| CCCCn1c(Cc2ccc(Cl)cc2)nc2cc(OC)c(OC)cc2c1=O | 79.2% |
| O=c1ccn(C2OC(CO)C(O)C2F)c(=O)[nH]1 (stereo not given) | 108% |
| COc1cc(/C=C/C(=O)c2c(-c3ccc(F)cc3)nc3sc(C)nn23)cc(OC)c1OC | 34.9% |
| CCN(CC)CCNc1ccc(Cl)cc1Cl | 102% |
| N#CCNc1ccccc1N | 93.4% |
| COc1cc(/C=C/C(=O)Nc2ccc3c(c2)/C(=C\c2cccn2C)C(=O)N3)cc(OC)c1OC | 49.5% |
| CN1CCCC1c1cccnc1 (stereo not given) | 119% |
| S=C(c1ccccc1)N1CCN(c2cccc(Cl)c2)CC1 | 113% |
| COc1cc(C2NC(c3ccc(Cl)cc3)C(C)/C(=N/NC(N)=S)C2C)cc(OC)c1OC (stereo not given) | 92.7% |
| COc1ccc(-c2csc(NC(=O)c3cc(OC)c(OC)c(OC)c3)n2)cc1 | 116% |
| COc1ccc2nc(NC(=O)c3cc(-c4ccc(F)cc4)n4nc(-c5ccccc5)cc4n3)sc2c1 | 81.9% |
| COc1cc(Oc2cc(-c3cccnc3)ccc2NC(=O)Nc2ccc(F)cc2F)cc(OC)c1OC | 110% |
| Cc1cc(N2CCOCC2)nc(N2CCOCC2)n1 | 105% |
| COc1cc(/C=C/C(=O)Nc2cccnc2Nc2cc(OC)c(OC)c(OC)c2)cc(OC)c1OC | 100% |
| C=C1c2c(C)nn(-c3ccc(C#CCOC4OC(CO)C(O)C(O)C4O)cc3)c2N(C)C23C[C@H]1C1(C)c4c(C)nn(-c5ccc(C#CCOC6OC(CO)C(O)C(O)C6O)cc5)c4N(C)C(C)(C[C@H]12)C3 (stereo not given in full) | 0.248% (active) |
| C[C@]12CC[C@@H]3c4ccc(O)c([N+](=O)[O-])c4CC[C@H]3[C@@H]1CC[C@@H]2NS(=O)(=O)c1cccc(Br)c1 | 43.4% |
| CCC1=C(c2ccc(OC)cc2)C(C)(C)Oc2c1ccc(O)c2CN1CCCC1 | -75.8% (active) |
| CCn1c2ccccc2c2ccc(C(C)=O)cc21 | 105% |
| COc1ccc(C2=NNC(c3cc(Cc4ccc(O)c(C5CC(c6ccc(OC)cc6)=NN5)c4)ccc3O)C2)cc1 (stereo not given) | 59.3% |
